Bioassay records (PubChem BioAssay)
Pf growth 96h: P. falciparum growth inhibition at 96 hours; P. falciparum luciferase reporter growth, 96 h; Potency, µM (highest dose often 28.7 µM), hits mostly inhibitors; 6.9% of 320,000 active; AID 504834
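Readout is luminescence from an integrated firefly luciferase in P. falciparum. Red cells, 2% hematocrit and 0.05% parasitemia final, were cultured with compound through two parasite generations (96 hours) at 37 C, 5% CO2.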
Sm TGR block: S. mansoni TGR enzyme inhibition; AID 485364; 3% of 360,000 active; purified TGR, DTNB reduction, TNB absorbance 405 nm; Potency, µM (top dose mostly 114 µM), hits mostly inhibitors; Q962Y6; also: nearly all actives have a fitted effect of over 60% in size
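TGR 20 nM + NADPH 100 uM (dispensed conc.), cpd preinc 15 min RT; start with NADPH (500 uM addition) then DTNB (15 mM addition). Kinetic TNB absorbance, 405 nm filter. Four-parameter Hill fit across titration.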
Pf growth 48h: inhibits P. falciparum growth in the first generation, 48 h. P. falciparum luciferase growth in erythrocytes, 48 h. Potency, µM (titrated, usually from 28.7 µM), usual class: inhibitors. 5.9% of 310,000 active
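Here the parasites carry a stable luciferase gene and grow inside erythrocytes in Albumax-based RPMI medium with compound for one erythrocytic cycle. Activity is scored as loss of luminescent signal.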
HCV inh: HCV inhibition; Huh7.5.1 HCVcc-Cre infection, luciferase reporter, 44 h; Potency, µM (series often up to 41.8 µM), usual class: inhibitors; 3.4% of 340,000 active; AID 651820
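Seed cells (1,000/well) for 4 h; treat with compound and infect with HCVcc-Cre, moi about 0.5. Incubate 44 h, then detect luciferase activity.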
HCMV inh: blocks human cytomegalovirus replication; AID 1259415; 4.5% of 410,000 active; HFF cells, HCMV-luciferase reporter, 72 h; hits give low values; activity change, negative = inhibition, % at 57.5 µM; in the data active = activity change below about -60%; inconclusive = no clear call, values can overlap the other calls; inactive = above about -39%
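HFF cells seeded 16 h at 37C, treated with compounds, infected with luciferase-reporter HCMV at MOI 1 PFU/cell; luciferase read at 72 h post infection, normalized to buffer-only and Salinomycin controls.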
SARS PLP yeast: SARS-CoV PLP inhibition in yeast; 0.19% of 330,000 active; Potency, µM (top dose mostly 32.9 µM), actives largely listed as activators; S. cerevisiae expressing SARS-CoV PLpro, growth rescue; calls by dose curve; also: nearly all actives have a fitted effect of over 55% in size
Each line names hits and unclear results; the compound was inactive in the other large screens. This is a sample that favours compounds with a hit; in the whole collection about 15% have one here. Unless noted, calls follow the shape of the dose curve; as a rule, active = well fitted curve in the direction sought with a large enough effect; inconclusive = small, poorly fitted or top-dose-only effect, or another doubt; inactive = no such curve, though single readings can be large; an effect the other way counts as inactive or inconclusive.

COc1ccc2[nH]c3c(c2c1)CCN=C3C	Pf growth 96h inconclusive, Pf growth 48h 9.28µM, HCV inh 2.82µM, HCMV inh -91.5 (no result: SARS PLP yeast)
COc1ccc(CN2CCOCCOCCOCC2)cc1	none
COc1cccc(CNC(=O)[C@@H]2CCCN2C(=O)[C@H]2CCCCN2C(=O)OC(C)(C)C)c1	none (no result: Pf growth 96h, Sm TGR block, Pf growth 48h, HCV inh, SARS PLP yeast)
CCCOC(=O)c1ccc(NC(=O)C2C3C=CC(O3)C2C(=O)O)cc1 (stereo unspecified)	Sm TGR block 20µM
CCCCCCCCCCC[N+](C)(C)CC/C=C1/c2ccccc2Sc2ccc(Cl)cc21	Pf growth 96h inconclusive, Sm TGR block 1.8µM (no result: Pf growth 48h, HCMV inh)
CCCCCCCCCC[N+](C)(C)CC/C=C1/c2ccccc2Sc2ccc(Cl)cc21	Pf growth 96h 3.7µM, Sm TGR block 18µM, HCV inh inconclusive (no result: Pf growth 48h, HCMV inh)
CC[C@@]1(c2ccccc2C)C(=O)N(C(=O)OC)N1C(=O)OC	Pf growth 96h inconclusive, Sm TGR block 6.3µM
Cc1ccc(C(=O)NNC(=O)CSc2nnc(C(C)C)n2C)cc1	Pf growth 96h inconclusive
CC(C)NC(=O)CSc1c2c(nc3ccccc13)CCCC2	HCMV inh -71.8
O=C1CC(N2CCSCC2)C(=O)N1c1ccc(Br)cc1 (stereo unspecified)	Sm TGR block inconclusive
COc1cccc(C(=O)NCC(c2cccnc2)N2CCN(c3ccccc3OC)CC2)c1 (stereo unspecified)	Pf growth 96h inconclusive, Pf growth 48h 12µM, HCV inh inconclusive (no result: HCMV inh)
O=C1OC(c2ccccc2)=N/C1=C\C=C\c1ccco1	Sm TGR block inconclusive
COC(=O)N1C(=O)[C@@](c2ccccc2)(C2CCCCC2)N1C(=O)OC	Sm TGR block 13µM
Cc1ccc(C)n1-c1cccc(C(=O)O)c1	Sm TGR block 8.9µM (no result: HCMV inh)
COc1cc2c(C#CCCO)c(-c3ccsc3)oc(=O)c2cc1OC	HCV inh 10µM (no result: Pf growth 96h, Sm TGR block, Pf growth 48h)
COc1ccccc1-c1cc(C(F)(F)F)nc(S(=O)(=O)CCCC(=O)Nc2cccnc2Cl)n1	Sm TGR block inconclusive, Pf growth 48h inconclusive, HCV inh inconclusive, HCMV inh -90.1
CCNC(=O)C1CCCN(C(=O)c2ccc(F)c(Cl)c2)CC1 (stereo unspecified)	none (no result: Pf growth 96h, Sm TGR block, Pf growth 48h, HCV inh, SARS PLP yeast)
[O-]/C(=C(\C(=S)Nc1ccc(Cl)cc1)[n+]1ccccc1)c1ccc(OC(F)F)cc1	Pf growth 48h 10µM, HCV inh 11µM, HCMV inh inconclusive
COC(=O)CC1=C(C(=O)OC)[C@@H](c2ccccc2[N+](=O)[O-])C(C#N)=C(N)O1	Pf growth 96h inconclusive
Cc1ccc2nc(C)cc(N3CCOCC3)c2c1	HCV inh 10µM (no result: Pf growth 96h, SARS PLP yeast)
O=C(N1CCCC1)C12CCC3CC(CC(C3)C1)C2	Pf growth 96h 9.3µM (no result: Pf growth 48h)
Cc1ccc(NC(=O)C2CCN(S(=O)(=O)c3c(C)noc3/C=C/c3ccco3)CC2)nc1	Pf growth 96h inconclusive, HCMV inh -94
O=S(=O)(NCCc1nnc2ccc(SCc3cccc(Cl)c3)nn12)c1ccccc1	none (no result: Pf growth 96h, Pf growth 48h, HCV inh, SARS PLP yeast)
Cc1cc(C(=O)N2CCCC(C(=O)c3ccc(Oc4ccccc4)cc3)C2)n[nH]1 (stereo unspecified)	Pf growth 96h inconclusive, Pf growth 48h 10µM, HCV inh inconclusive
CCC(C)Sc1ccc(-c2nc3ccc(Cl)cn3c2NCc2ccccc2)cc1 (stereo unspecified)	none (no result: Pf growth 96h, Sm TGR block, Pf growth 48h)
CN(c1ccc(OCC(=O)NCCc2ccccc2)cc1)S(=O)(=O)c1ccc(Cl)cc1	Pf growth 96h inconclusive, Pf growth 48h 8.3µM, HCV inh inconclusive
O=C(CN1Cc2ccccc2C1=O)Nc1cc(F)ccc1F	none (no result: Pf growth 96h, Pf growth 48h, HCV inh, SARS PLP yeast)
COc1ccc(CNC(=O)C2=CCN(S(=O)(=O)c3ccc(C)cc3)CC2)cc1	HCMV inh inconclusive
CN(Cc1cnn(C)c1)Cc1nc(C(c2ccccc2)c2ccccc2)no1	Pf growth 48h inconclusive
Cc1ccc(-c2csc(=S)n2CC(=O)OCC(=O)NC(C)C(C)C)cc1 (stereo unspecified)	none (no result: HCV inh)
N#Cc1ccc(C23OCCN2CCn2nc4ccccc4c23)cc1 (stereo unspecified)	HCV inh 4µM (no result: Pf growth 96h, Sm TGR block, Pf growth 48h)
O=c1[nH][nH]c(=S)n1-c1ccccc1C(F)(F)F	Sm TGR block inconclusive (no result: HCV inh, HCMV inh)
CC(C)OC(=O)c1cc(NC(=O)C2C3C=CC(O3)C2C(=O)O)cc(C(=O)OC(C)C)c1 (stereo unspecified)	none
CCOC(=O)N1CCN(C(=O)COc2ccc3ccccc3c2Br)CC1	Pf growth 96h 13µM
O=C1NC2(CCCC2)C(=O)N1CC(=O)N(Cc1ccccc1)c1ccccc1	Sm TGR block inconclusive, Pf growth 48h inconclusive
COc1ccccc1NC(=O)C1CCN(S(=O)(=O)c2ccc3c(c2)oc(=O)n3C)CC1	none (no result: Pf growth 96h, Pf growth 48h, HCV inh, SARS PLP yeast)
N#Cc1ccc(-c2nc3ccc(Cl)cn3c2Cc2ccsc2)cc1	none (no result: Pf growth 96h, Sm TGR block, Pf growth 48h, HCV inh, SARS PLP yeast)
Cc1ccc2c(c1)N(C(=O)CCC(=O)N1CCC(C(N)=O)CC1)CC(C)O2 (stereo unspecified)	Pf growth 96h 13.1µM, HCMV inh inconclusive
O=C(Nc1nc2c(F)cc(F)cc2s1)c1ccccn1	Pf growth 96h inconclusive, HCV inh 10µM, HCMV inh -99
O=C(CN(Cc1ccc(Br)cc1)S(=O)(=O)c1ccccc1)NCc1cccnc1	Pf growth 48h inconclusive
COc1ccc(C(=O)OCC(=O)NC(=O)NC2CCCC2)c(OC)c1	Pf growth 48h 11.7µM
Cn1c(=O)c2c(nc(N/N=C/c3ccncc3)n2Cc2ccccc2)n(C)c1=O	Pf growth 96h inconclusive, Pf growth 48h inconclusive
O=C(Nc1cccc(C(F)(F)F)c1)c1ccco1	HCV inh 10µM
C/C(=N\NC(=O)c1cccc(N/N=C(\C)c2ccccc2)c1)c1ccccc1	Pf growth 48h inconclusive, HCV inh inconclusive
COc1cc(CN2CCN(Cc3ccc(SC)cc3)CC2)cc(OC)c1O	Sm TGR block 10µM, HCV inh inconclusive
Cc1ccc(OCCn2cnc3c2c(=O)n(C)c(=O)n3C)cc1	HCV inh 3.55µM, HCMV inh -76.1
CCOP(=O)(OCC)c1cccc(P(=O)(c2ccccc2)c2ccccc2)c1O	Pf growth 48h inconclusive
C=CCc1ccc(OCC(O)CN2CCCCC2)c(OC)c1 (stereo unspecified)	Pf growth 96h inconclusive
CN(C)CCNC(=O)CN1C(=O)COc2ccc(S(=O)(=O)N3CCCC3)cc21	none (no result: Pf growth 96h, Pf growth 48h, HCV inh, SARS PLP yeast)
O=C(O)C1C2C=CC(C2)C1C(=O)Nc1ccc2c(c1)OCCO2 (stereo unspecified)	none (no result: Pf growth 96h, HCMV inh)
